Measured values reported in PubChem BioAssay (NCATS).
Results filed as inconclusive are left out. Activity calls are given as the source filed them. Calls follow the shape of the dose curve; as a rule, active = well fitted curve in the direction sought with a large enough effect; inconclusive = small, poorly fitted or top-dose-only effect, or another doubt; inactive = no such curve, though single readings can be large or run the other way.

biological target: Glucagon-like peptide 1 receptor (Homo sapiens) (UniProt P43220); test: qHTS of GLP-1 Receptor Agonists: LOPAC Validation (AID 624148); conditions: GLP-1R agonist cell assay; series mostly up to 46.1 µM;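 also: luminescence from a luciferase reporter switched on by cAMP; higher luminescence signal means agonism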
Description: The overall goal of this project was to develop a novel assay for discovering small molecule ligands for class B1 G protein-coupled receptors (GPCRs). Very few agonists (or inverse agonists) with generally weak activity for this entire group of physiologically important receptors are known to date. To establish proof-of-principle that this critical bottleneck can be overcome with a suitable screening approach, our studies focused on the class B1 receptor for glucagon-like peptide-1 (GLP-1R), a potential therapeutic target for diabetes and neurodegenerative disease.
The assay was developed in a "mix and measure" format using a cell-based functional readout. Toward this goal, stably transfected HEK293 cell clones were established that co-express (i) a cAMP-responsive luciferase reporter gene, and (ii) GLP-1Rs that upon ligand interaction either stimulate (agonists) or inhibit (inverse agonists) luciferase activity. In different cell lines to be used for screening, expressed GLP-1Rs are specifically optimized for high sensitivity detection of either weak agonists (hypersensitive receptor) or inverse agonists (constitutively active receptor mutant). In addition, control cell lines were developed that express either the cAMP-responsive reporter gene without recombinant GLP-1Rs (enabling initial exclusion of GLP-1R independent effects of candidate probes), or the reporter gene together with wild type GLP-1Rs (for confirmation of probe activity at this receptor), or the reporter gene in combination with the constitutively active orphan receptor GPR119 (enabling initial exclusion of GLP-1R independent inhibitory effects of candidate inverse agonists).
To that end, this assay was optimized for 1536-well format and screened against the MLSMR.
NIH Molecular Libraries Probe Production Network [MLPCN]
NIH Chemical Genomics Center [NCGC]
PI Name: Martin Beinborn, Tufts Medical Center
In a white solid 1536-well plate, 6 uL of cells are dispensed in DMEM without phenol red, 10% Nu serum, and 1% pen-strep medium. The plates are then incubated for 12 hours at 37 deg C at 5% CO2 before 23 nL of compounds are added. After a 4-6 hr incubation at37 deg C and 5% CO2, 3 uL of detection reagent are added and after a 12 min incubation at RT, a luminescent read is obtained on the ViewLux.

Chain of Glucagon-like peptide 1 receptor (Homo sapiens) (P43220 whole entry, looked up): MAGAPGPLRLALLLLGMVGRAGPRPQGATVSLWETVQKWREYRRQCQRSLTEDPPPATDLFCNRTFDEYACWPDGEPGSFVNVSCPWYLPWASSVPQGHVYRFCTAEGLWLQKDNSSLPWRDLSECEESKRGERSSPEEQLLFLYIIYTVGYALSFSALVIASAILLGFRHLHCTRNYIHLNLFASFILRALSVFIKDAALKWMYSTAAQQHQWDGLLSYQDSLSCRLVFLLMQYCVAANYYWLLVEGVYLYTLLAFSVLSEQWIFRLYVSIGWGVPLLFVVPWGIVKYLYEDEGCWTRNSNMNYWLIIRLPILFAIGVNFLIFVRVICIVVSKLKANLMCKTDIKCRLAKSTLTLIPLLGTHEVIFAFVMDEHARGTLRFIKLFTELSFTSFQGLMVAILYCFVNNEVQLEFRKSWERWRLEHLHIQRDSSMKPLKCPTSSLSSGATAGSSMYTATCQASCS

Compound	outcome
C[N+](C)(C)CCCCCCCCCC[N+](C)(C)C	inactive
Nc1nc(N)c2nc(-c3ccccc3)c(N)nc2n1	inactive
CO[C@@]1(NC(=O)CSCC#N)C(=O)N2C(C(=O)O)=C(CSc3nnnn3C)CS[C@@H]21	inactive
NC(=O)c1cn(Cc2c(F)cccc2F)nn1	inactive
O=C1CC2(CCCC2)CC(=O)N1CCCCN1CCN(c2ncccn2)CC1	inactive
C[n+]1cc2c3c(ccc2c2ccc4cc5c(cc4c21)OCO5)OCO3	inactive
C(=C\c1ccccc1)/CN1CCN(C(c2ccccc2)c2ccccc2)CC1	inactive
Cc1scc2c1N(C(=O)CN1CCN(C)CC1)c1ccccc1NC2=O	inactive
CN(C)[C@@H]1C(=O)C(C(N)=O)=C(O)[C@@]2(O)C(=O)C3=C(O)c4c(O)ccc(Cl)c4[C@@H](O)[C@H]3C[C@@H]12	inactive
CC(C)NNC(=O)c1ccncc1	inactive
CC(=O)[C@@]1(O)CC[C@H]2[C@@H]3CCC4=CC(=O)CC[C@]4(C)[C@H]3CC[C@@]21C	inactive
CN1C(=O)CC[C@H]1c1cccnc1	inactive
CC(=O)Nc1nnc(S(N)(=O)=O)s1	inactive
Cc1nc2ccccn2c(=O)c1CCN1CCC(C(=O)c2ccc(F)cc2)CC1	inactive
Cc1nnc(SCC2=C(C(=O)O)N3C(=O)[C@@H](NC(=O)Cn4cnnn4)[C@H]3SC2)s1	inactive
COC(=O)C1=C(C)NC(C)=C(C(=O)OCCN(C)Cc2ccccc2)C1c1cccc([N+](=O)[O-])c1 (stereo not given)	inactive
CCNC(=O)N1CCN(CCCC(c2ccc(F)cc2)c2ccc(F)cc2)CC1	inactive
CN(C)C/C=C(/c1ccc(Br)cc1)c1cccnc1	inactive
FC(F)(F)c1ccccc1-n1ccnc1	inactive
NC/C=C/C(=O)O	inactive

Compound	outcome
NC1=NCC2c3ccccc3Cc3ccccc3N12 (stereo not given)	inactive
CC(C(=O)O)c1ccc(CC2CCCC2=O)cc1 (stereo not given)	inactive
CC(=O)OC(C)C[N+](C)(C)C (stereo not given)	inactive
C[C@]12CCC(=O)C=C1CC[C@@H]1[C@@H]2C(=O)C[C@@]2(C)[C@H]1CC[C@]2(O)C(=O)CO	inactive
CCOC(=O)c1cnc2c(cnn2CC)c1NN=C(C)C	inactive
CCN(CC)CCCN(c1ccccc1)C1Cc2ccccc2C1	inactive
COc1cc(Cc2cnc(N)nc2N)cc(OC)c1OC	inactive
CCn1ccnc1CC1COc2ccccc2O1 (stereo not given)	inactive
CC1=NS(=O)(=O)c2cc(Cl)ccc2N1	inactive
C[C@]12C=CC(=O)C=C1CC[C@H]1[C@@H]3C[C@@H](O)[C@](O)(C(=O)CO)[C@@]3(C)C[C@H](O)[C@@]12F	inactive
N[C@@H](COP(=O)(O)O)C(=O)O	inactive
CN(C)CC/C=C1\c2ccccc2COc2ccccc21	inactive
CN(C(=O)CCCOc1ccc2[nH]c(=O)ccc2c1)C1CCCCC1	inactive
CN(C)C(=O)Oc1cccc([N+](C)(C)C)c1	inactive
CCN(Cc1ccncc1)C(=O)C(CO)c1ccccc1 (stereo not given)	inactive
CC(=O)Oc1cc(C(C)C)c(OCCN(C)C)cc1C	inactive
CN=C(NC#N)NCCSCc1nc[nH]c1C	inactive
CC[N+](C)(C)c1cccc(O)c1	inactive
C[C@]12CCC(=O)C=C1CC[C@@H]1[C@@H]2CC[C@@]2(C)[C@H]1CC[C@]2(O)C(=O)CO	inactive
CC(C)COCC(CN(Cc1ccccc1)c1ccccc1)N1CCCC1 (stereo not given)	inactive
